# Results: PubChem BioAssay
# Active and inactive are the calls of the source. Unless noted, no rule for the calls is given here.
# Key:
# [1] = compounds binding Alexa647 anti-His antibody – biochemical, small-molecule microarray, 635 nm fluorescence, artefact control for SMM control protein annotation, primary screen (AID 1128); details: higher = more signal;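 also: score merges feature fluorescence with signal-to-noise for each printed compound spot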
# [2] = system: Human papillomavirus type 1a E7 protein (residues 1-88); assay: HPV1a E7 small-molecule binders, primary screen, biochemical, small-molecule microarray, residues 1-88, 635 nm (AID 1129); details: small-molecule microarray binding, fluorescence 635 nm; higher = more signal
# [3] = target: Focal adhesion kinase 1 (Homo sapiens) (UniProt Q05397); assay: PTK2 protein binding on printed compound slides – biochemical, small-molecule microarray, 635/667 nm fluorescence, BSA, DTT, primary screen (AID 1130); details: 635 nm fluorescence, higher = more signal;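 also: composite of spot emission at 667 nm and signal to noise over triplicate slides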
# [4] = system: Fibrinogen (Alexa647-labelled); assay: Alexa647-fibrinogen binding to printed small molecules – biochemical, small-molecule microarray, 635/667 nm fluorescence, artefact control for SMM control-protein annotation, profiling panel (AID 1131); details: fibrinogen-A647 binding fluorescence, higher = more signal;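 also: z-score merges 667 nm fluorescence with per-spot signal-to-noise over triplicate slides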
# [5] = target: Follistatin (Homo sapiens) (UniProt P19883); assay: FST protein binding to printed compounds – biochemical, small-molecule microarray, 635/667 nm fluorescence, primary screen (AID 1132); details: 635 nm fluorescence, higher = more signal
# [6] = target: Fibroblast growth factor 2 (Homo sapiens) (UniProt P09038); assay: basic fibroblast growth factor binding to printed compounds – biochemical, small-molecule microarray, 635/667 nm fluorescence, primary screen (AID 1133); details: FGF2, fluorescence 635/667, higher = more signal
# [7] = JC-1 mitochondrial potential readout, lung cancer cells – cell-based, A549, JC-1 fluorescence, basal, 24 h, 100 nL, profiling panel (AID 1138); details: higher = more signal;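 also: A549 lung adenocarcinoma cells under basal conditions with no added stimulus; test concentration not given here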
# Lefty1 = Lefty1 protein binding to printed compounds – biochemical, small-molecule microarray, 635/667 nm fluorescence, primary screen (AID 1139); details: fluorescence 635/667, higher = more signal
# [8] = system: wheat germ agglutinin (Triticum aestivum), Alexa647-labelled; assay: Alexa647-WGA lectin binding to printed small molecules – biochemical, small-molecule microarray, 635/667 nm fluorescence, artefact control for SMM control-protein annotation, profiling panel (AID 1140); details: WGA-A647 binding, 635 nm fluorescence, higher = more signal;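 also: score merges 667 nm feature emission with signal to noise over triplicate slides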
# [9] = target: Luciferin 4-monooxygenase (Photinus pyralis) (UniProt P08659); assay: inhibition of purified Photinus pyralis luciferase – biochemical, luminescence, purified enzyme, 2006 set, primary screen (AID 1141); details: purified firefly luciferase, SteadyGlo luminescence, 30 min; higher = more signal, called active from +8 up or from −8 down;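 also: cell-free assay with purified firefly luciferase at 100 ng per well in PBS; test concentration not given here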
# [10] = system: Wnt5a (protein binding on small-molecule microarray); assay: small molecules binding Wnt5a protein – biophysical, small-molecule microarray, 635/667 nm fluorescence, primary screen (AID 1142); details: 635 nm fluorescence, higher = more signal;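 also: fluorescence read at 667 nm with signal to noise per printed feature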
# [11] = ATP-based viability of Huh7 replicon cells – cell-based, CellTiter-Glo luminescence, basal, 48 h, cytotoxicity control for HCV replication inhibitor project, primary screen (AID 1143); details: higher = more signal, called active from +8 up or from −8 down;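 also: Huh7 hepatoma cells carrying a hepatitis C replication reporter with no stimulus; test concentration not given here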
# [12] = Pseudomonas biofilm growth suppression – PAO1 strain, BacTiter-Glo luminescence, LB-PBS, primary screen (AID 1144); details: P. aeruginosa PAO1 biofilm, 12 h, higher = more signal
# [13] = basal CRE-LacZ reporter activity in PC12 – cell-based, unstimulated, primary screen (AID 1145); details: no forskolin, luminescence, 4.5 h, higher = more signal, called active from +8 up or from −8 down
# [14] = forskolin-driven CRE-LacZ activity in PC12 – cell-based, CRE-LacZ reporter, forskolin-stimulated, primary screen (AID 1146); details: luminescence, 4.5 h, higher = more signal, called active from +8 up or from −8 down;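 also: PC12 cells with 6xCRE LacZ reporter stimulated by forskolin 10 µM; beta-galactosidase reporter signal reflecting CREB driven transcription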
# [15] = target: Streptavidin (Streptomyces avidinii) (UniProt P22629); assay: compounds binding control protein streptavidin – biophysical, small-molecule microarray, 635/667 nm fluorescence, artefact control for SMM compound annotation, primary screen (AID 1147); details: higher = more signal;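 also: signal reflects streptavidin binding to arrayed compounds as a control protein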
# [16] = probe aInhba binding on compound microarray – biochemical, small-molecule microarray, 635/667 nm fluorescence, primary screen (AID 1148); details: higher = more signal;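 also: score merges 667nm spot fluorescence with signal-to-noise for antibody binding to printed compounds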
# Torsin-1A (Homo sapiens) [17] = target: Torsin-1A (Homo sapiens) (UniProt O14656); assay: TOR1A wild-type binding on microarray – cell lysate, small-molecule microarray, lysate, 635/667 nm, primary screen (AID 1149); details: COS7 hTOR1A-WT lysate, 635 nm fluorescence, higher = more signal
# Torsin-1A (Homo sapiens) [18] = target: Torsin-1A (Homo sapiens) (UniProt O14656); assay: torsin A mutant lysate binding on microarrays – cell lysate, small-molecule microarray, COS7 lysate, 635/667 nm fluorescence, primary screen (AID 1150); details: COS7 hTOR1A mutant lysate, 635 nm fluorescence, higher = more signal;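 also: score pools 667 nm emission and signal to noise measuring lysate protein binding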
# [19] = system: Sonic hedgehog protein (Shh); assay: Sonic hedgehog microarray binding compounds – biochemical, small-molecule microarray, 635/667 nm fluorescence, primary screen (AID 1151); details: 635 nm fluorescence, higher = more signal;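 also: Shh protein binding to compounds spotted on small-molecule microarray slides; score combines spot fluorescence intensity with signal-to-noise across triplicate slides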
# Luciferin 4-monooxygenase (Photinus pyralis), sequence (P08659 whole entry, looked up): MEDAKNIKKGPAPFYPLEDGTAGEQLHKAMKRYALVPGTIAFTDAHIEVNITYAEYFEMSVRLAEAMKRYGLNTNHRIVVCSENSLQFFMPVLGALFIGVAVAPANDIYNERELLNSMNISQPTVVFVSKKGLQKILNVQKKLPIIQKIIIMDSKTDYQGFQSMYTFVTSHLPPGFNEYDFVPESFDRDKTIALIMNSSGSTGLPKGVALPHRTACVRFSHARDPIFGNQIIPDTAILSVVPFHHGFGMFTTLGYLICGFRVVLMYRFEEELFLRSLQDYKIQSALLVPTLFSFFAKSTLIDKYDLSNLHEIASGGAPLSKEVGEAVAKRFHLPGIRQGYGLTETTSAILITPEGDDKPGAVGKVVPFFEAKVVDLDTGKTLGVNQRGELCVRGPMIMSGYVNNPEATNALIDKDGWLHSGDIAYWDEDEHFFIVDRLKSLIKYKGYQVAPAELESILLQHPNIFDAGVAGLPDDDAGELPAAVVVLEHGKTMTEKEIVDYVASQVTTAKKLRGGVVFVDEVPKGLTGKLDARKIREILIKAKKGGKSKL
# Follistatin (Homo sapiens), sequence (P19883 whole entry, looked up): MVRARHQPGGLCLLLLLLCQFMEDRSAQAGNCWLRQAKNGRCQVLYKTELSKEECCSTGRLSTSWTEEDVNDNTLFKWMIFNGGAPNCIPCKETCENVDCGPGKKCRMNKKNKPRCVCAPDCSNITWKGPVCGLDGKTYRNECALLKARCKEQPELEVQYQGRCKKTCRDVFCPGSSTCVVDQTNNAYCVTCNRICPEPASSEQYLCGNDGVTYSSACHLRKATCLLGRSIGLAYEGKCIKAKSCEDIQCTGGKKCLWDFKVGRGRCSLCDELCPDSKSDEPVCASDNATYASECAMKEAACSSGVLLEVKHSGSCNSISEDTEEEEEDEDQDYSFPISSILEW
# Streptavidin (Streptomyces avidinii), sequence (P22629 whole entry, looked up): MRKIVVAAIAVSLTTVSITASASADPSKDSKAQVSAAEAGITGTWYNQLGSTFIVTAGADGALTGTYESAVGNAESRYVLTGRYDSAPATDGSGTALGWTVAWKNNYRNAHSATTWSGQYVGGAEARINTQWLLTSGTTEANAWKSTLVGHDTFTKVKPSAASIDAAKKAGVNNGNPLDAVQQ
# Torsin-1A (Homo sapiens), sequence (O14656 whole entry, looked up): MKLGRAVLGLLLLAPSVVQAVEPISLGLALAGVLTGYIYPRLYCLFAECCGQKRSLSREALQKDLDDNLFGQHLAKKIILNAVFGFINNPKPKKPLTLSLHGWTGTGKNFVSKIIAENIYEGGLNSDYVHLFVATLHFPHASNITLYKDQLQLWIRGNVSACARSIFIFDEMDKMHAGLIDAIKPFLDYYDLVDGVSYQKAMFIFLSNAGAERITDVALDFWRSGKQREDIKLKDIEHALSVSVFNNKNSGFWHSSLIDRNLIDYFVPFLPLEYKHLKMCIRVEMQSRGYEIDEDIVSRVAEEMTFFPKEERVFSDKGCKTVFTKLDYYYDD
# Fibroblast growth factor 2 (Homo sapiens), sequence (P09038 whole entry, looked up): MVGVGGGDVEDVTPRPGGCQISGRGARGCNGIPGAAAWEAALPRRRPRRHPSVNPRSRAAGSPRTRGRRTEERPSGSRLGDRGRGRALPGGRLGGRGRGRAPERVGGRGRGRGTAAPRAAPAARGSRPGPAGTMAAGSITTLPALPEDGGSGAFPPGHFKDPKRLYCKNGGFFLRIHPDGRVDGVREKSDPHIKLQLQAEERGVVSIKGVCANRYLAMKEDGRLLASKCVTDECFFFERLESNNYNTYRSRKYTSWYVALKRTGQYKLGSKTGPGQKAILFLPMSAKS
# Focal adhesion kinase 1 (Homo sapiens), sequence (Q05397 whole entry, looked up): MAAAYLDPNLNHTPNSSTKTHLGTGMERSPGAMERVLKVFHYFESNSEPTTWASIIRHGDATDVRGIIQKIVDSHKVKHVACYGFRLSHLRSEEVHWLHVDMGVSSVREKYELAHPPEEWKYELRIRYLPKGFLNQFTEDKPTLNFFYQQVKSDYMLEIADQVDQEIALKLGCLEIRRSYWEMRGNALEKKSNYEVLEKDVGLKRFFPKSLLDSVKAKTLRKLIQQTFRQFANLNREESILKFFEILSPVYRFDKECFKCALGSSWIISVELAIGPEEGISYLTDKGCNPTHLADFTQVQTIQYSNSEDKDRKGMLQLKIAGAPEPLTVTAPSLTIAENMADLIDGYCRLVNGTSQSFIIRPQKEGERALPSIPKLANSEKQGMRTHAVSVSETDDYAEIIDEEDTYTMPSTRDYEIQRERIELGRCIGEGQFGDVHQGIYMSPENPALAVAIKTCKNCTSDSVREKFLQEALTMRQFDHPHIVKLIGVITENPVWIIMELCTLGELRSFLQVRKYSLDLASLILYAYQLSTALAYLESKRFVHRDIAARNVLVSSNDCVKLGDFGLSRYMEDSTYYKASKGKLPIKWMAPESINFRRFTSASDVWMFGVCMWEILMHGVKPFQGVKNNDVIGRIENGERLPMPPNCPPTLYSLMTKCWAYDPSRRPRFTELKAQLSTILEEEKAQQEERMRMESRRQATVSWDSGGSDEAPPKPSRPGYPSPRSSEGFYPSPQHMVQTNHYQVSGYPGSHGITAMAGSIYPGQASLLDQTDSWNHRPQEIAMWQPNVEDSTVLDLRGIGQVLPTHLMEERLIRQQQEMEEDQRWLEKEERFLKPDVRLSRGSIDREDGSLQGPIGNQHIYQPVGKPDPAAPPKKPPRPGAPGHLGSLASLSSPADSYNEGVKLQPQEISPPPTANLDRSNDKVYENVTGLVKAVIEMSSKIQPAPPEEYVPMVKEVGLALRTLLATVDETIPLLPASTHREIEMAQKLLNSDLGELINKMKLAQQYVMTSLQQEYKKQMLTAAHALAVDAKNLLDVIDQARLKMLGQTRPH
SMILES,composite z-score [1],composite z-score [2],composite z-score [3],composite z-score [4],composite z-score [5],composite z-score [6],z-score [7],composite z-score (Lefty1),composite z-score [8],z-score [9],composite z-score [10],z-score [11],z-score [12],z-score [13],z-score [14],composite z-score [15],composite z-score [16],composite z-score (Torsin-1A (Homo sapiens) [17]),composite z-score (Torsin-1A (Homo sapiens) [18]),composite z-score [19]
COCCNC(=O)OCC1CCCC2(CC(OC(=O)NCc3ccc4c(c3)OCO4)CC(CCC(=O)N[C@@H](C)C(=O)OC)O2)O1 (stereo not given in full),0.721,0.885,0.136,0.592,0.752,1.13,-0.397,1.3,0.139,0.89 (inactive),-0.0558,-0.773 (inactive),-0.0785 (inactive),-0.0755 (inactive),0.468 (inactive),0.303,-0.205,0.308,0.551,1.5
Cc1cc2c(nc1C)CCCCN2CC(C)ON=C1[C@H]2CCn3c(=O)n(-c4ccccc4)c(=O)n3[C@H]2[C@H](O)[C@@H]2O[C@H]12 (stereo not given in full),0.761,-0.0951,-0.0065,0.7,0.7,0.875,-0.196,1.31,1,-0.661 (inactive),0.384,-0.299 (inactive),0.888 (inactive),-1.21 (inactive),-0.379 (inactive),-0.251,-0.125,-0.0459,-0.136,0.829
CC(CCC(=O)OC[C@H]1O[C@H](C#Cc2ccccc2)C=C[C@@H]1Oc1ccc(C)cc1)=NO[C@H](C)c1cn([C@H](CO)Cc2ccccc2)nn1,0.126,0.921,0.648,0.856,0.6,0.52,0.6,0.724,0.442,-0.085 (inactive),-0.313,-0.874 (inactive),0.195 (inactive),0.15 (inactive),1.15 (inactive),0.0184,-0.149,-0.234,0.683,0.327
CON=C1[C@H]2CCn3c(=O)n(-c4ccccc4)c(=O)n3[C@H]2[C@H](O)[C@@H]2O[C@H]12,1.95,0.574,0.295,0.148,0.743,0.986,0.758,0.695,0.168,-2.49 (inactive),0.0275,0.653 (inactive),-0.633 (inactive),1.55 (inactive),0.236 (inactive),0.0011,-0.268,0.144,0.606,0.435
CCOC(=O)[C@H](CC(C)C)NC(=O)CCC1CC(OC(=O)NCc2cccc3ccccc23)CC2(CCCC(COC(=O)NCc3ccncc3)O2)O1 (stereo not given in full),0.894,1.19,0.0121,0.839,0.768,1.58,1.42,1.01,0.725,0.301 (inactive),-0.0656,-0.905 (inactive),-0.243 (inactive),0.562 (inactive),0.633 (inactive),0.629,0.0074,0.126,0.565,1.25
CO[C@@H]1COC(=O)[C@@H](C)NC(=O)CC=C[C@@H](C)[C@H](NS(=O)(=O)c2ccc(C)cc2)COC(=O)[C@H](C)NC(=O)CC=C[C@H]1C,-0.0135,-0.693,-0.0691,-0.965,0.848,0.0303,1.07,0.895,-0.694,-1.15 (inactive),-0.0222,0.806 (inactive),0.829 (inactive),0.881 (inactive),-0.314 (inactive),-0.967,-0.218,1.31,0.584,1.33
O=C1C[C@@H](O)[C@@H](O)[C@@H]2[C@@H]3C(=O)N(c4cccc(Oc5ccccc5)c4)C(=O)[C@@H]3CC[C@H]12,-0.0123,0.818,-0.031,0.345,0.505,0.31,1.23,0.471,0.268,-0.275 (inactive),0.114,0.393 (inactive),0.247 (inactive),2.51 (inactive),0.287 (inactive),0.0742,-0.183,0.162,0.331,0.669
CC(C)=CCCC(C)=CCON=C1C[C@@H](O)[C@@H](O)[C@@H]2[C@@H]3C(=O)N(C(C)(C)C)C(=O)[C@@H]3CC[C@@H]12,0.696,0.494,0.057,-0.0293,0.307,0.247,-0.872,0.351,0.269,0.421 (inactive),-0.0529,-0.813 (inactive),-0.408 (inactive),1.6 (inactive),0.585 (inactive),-0.125,-0.293,0.244,0.764,0.711
CO[C@H](C1CCCCC1)[C@H](C)C=CCC(=O)OCCCc1ccccc1,3.29,-1.15,0.114,-0.938,0.351,0.541,-0.00988,0.0696,-0.464,-1.02 (inactive),-0.125,0.419 (inactive),-0.294 (inactive),0.248 (inactive),-0.468 (inactive),0.203,-0.416,0.113,0.171,-0.057
